Assay outcomes (PubChem BioAssay)
The list is not random: actives were taken first. Their share in the collection is about 19%.
KB-V1 cytotox: KB-V1 MDR subline cytotoxicity | 400,000 tested, 3.4% active | KB-V1 MDR cells viability, CellTiter-Glo, 72 h | Potency, µM (top dose mostly 46.1 µM), most hits filed as cytotoxic | AID 1347076; further: nearly all actives have a fitted effect of over 60% in size
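Readout: CellTiter-Glo luminescence, 10 min after addition. Cells: KB-V1 MDR subline, 72 h at 37 degrees C with compound. Analysis: corrected, normalized data fitted to concentration-effect curves.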
KB-3-1 tox: kills parental KB-3-1 adenocarcinoma cells | KB-3-1 viability, CellTiter-Glo ATP luminescence, 72 h | Potency, µM (doses to about 46.1 µM), most hits filed as cytotoxic | 400,000 tested, 1.4% active | AID 1347075; further: nearly all actives have a fitted effect of over 60% in size
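Cytotoxicity in the drug-sensitive parental line KB-3-1 was scored as loss of CellTiter-Glo luminescence following 72 h incubation with compound. Values come from curve fitting of normalized concentration-response data.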
TDP1 cell noCPT: qHTS for Inhibitors of human tyrosyl-DNA phosphodiesterase 1 (TDP1): qHTS in cells in absence of CPT | DT40 Tdp1-/- hTDP1 cells, no CPT, ATP luminescence, 48 h | 420,000 tested, 15% active | Potency, µM (titrated, usually from 46.2 µM), for the others: at the top dose activity change, negative = growth inhibition, hits mostly inhibitors; further: nearly all actives have a fitted effect of over 55% in size
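Readout: luminescence from CellTiter-Glo after 30 min in the dark at RT. Cells: DT40 Tdp1-/- with stable hTDP1, 400/well. Exposure: compounds alone, ≥48 hr, 37 °C.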
HT1080 IDH1KD tx: toxicity to HT-1080 IDH1 knockdown cells (counter line); HT-1080 IDH1 knockdown viability, ATP luminescence, 48 h; Potency, µM (highest dose often 46.1 µM), without a hit: at the top dose activity, negative = toxicity, usual class: cytotoxic; 360,000 tested, 2% active; AID 686971;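 further: 0% = DMSO wells and -100% = cell-free medium wells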
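CellTiter-Glo luminescence after 48 h compound exposure at 37 degrees C of IDH1-knockdown HT-1080 cells in 5% FBS RPMI. %Activity scaled between DMSO wells and cell-free media wells, with curves fitted and assigned curve classes.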
HT1080-NT tox: kills 2HG-producing HT-1080-NT fibrosarcoma cells; HT-1080-NT fibrosarcoma viability, CellTiter-Glo ATP luminescence, 48 h; Potency, µM (titrated, usually from 46.1 µM), for inactives: at the top dose activity, negative = less viability, hits mostly cytotoxic; 360,000 tested, 1.6% active;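 further: NT is the 2HG producing partner of a matched IDH1 knockdown line; 0% = DMSO-treated cells and -100% = media-only wells without cells; nearly all actives have a fitted effect of over 55% in size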
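Luminescent CellTiter-Glo readout after 48 hours of compound exposure at 37 degrees C defined viability of HT-1080-NT cells. Activity was normalized to DMSO wells and cell-free media wells; concentration-response curves were fitted and assigned curve classes.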
TDP1 cell CPT: growth inhibition of DT40 Tdp1-/-;hTDP1 cells with camptothecin (screen for TDP1 inhibitors); AID 686979; chicken DT40 Tdp1-/-;hTDP1 cells + 20 nM CPT, ATP luminescence, 48 h; Potency, µM (titrated, usually from 46.2 µM), without a hit: at the top dose activity change, negative = growth inhibition, usual class: inhibitors; 420,000 tested, 12% active; further: nearly all actives have a fitted effect of over 55% in size
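Chicken DT40 Tdp1-/- cells complemented with human TDP1, 400 cells/well, exposed to compounds plus 20 nM camptothecin for at least 48 h at 37 C; viability read as ATP content by CellTiter-Glo luminescence.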
Starred values were filed as active, the others as inactive; [ ] = remark or other dose. The call rests on the fitted dose curve; in most records, active means well fitted curve in the direction sought with a large enough effect; inconclusive means small, poorly fitted or top-dose-only effect, or another doubt; inactive means no such curve, though single readings can be large; an effect the other way counts as inactive or inconclusive. Unless noted, on the % scale 0 is the no-effect control and ±100 the full control effect; potency means the concentration at half of the fitted maximal effect.

`CCCN1C(=O)/C(=C/c2c(N3CCNC(=O)C3CC(=O)OCC)nc3c(C)cccn3c2=O)SC1=S` (centres undefined) gave KB-V1 cytotox inconclusive, KB-3-1 tox inconclusive, TDP1 cell noCPT 16µM*, HT1080 IDH1KD tx 8%, HT1080-NT tox 14% and TDP1 cell CPT 18µM*.
`O[C@H]1C[C@H](c2ccccc2)N(Cc2cccs2)C[C@@H]1n1cc(C2CC2)nn1` gave KB-V1 cytotox inactive, KB-3-1 tox inactive, TDP1 cell noCPT 21µM*, HT1080 IDH1KD tx -17%, HT1080-NT tox -20% and TDP1 cell CPT inconclusive.
For O=c1c2cc3c(cc2n(Cc2ccc(Cl)cc2)c(=O)n1Cc1nc(-c2ccccc2)no1)OCO3 the results were KB-V1 cytotox inactive, KB-3-1 tox inactive, TDP1 cell noCPT 1% and TDP1 cell CPT -7%.
COc1ccc(NC(=O)c2c(C)oc3ccc(O)c(CN4CCCCCC4)c23)cc1 was read as KB-V1 cytotox inactive, KB-3-1 tox inactive, TDP1 cell noCPT 23µM* and TDP1 cell CPT 21µM*.
O=C(Nc1nc2ccccc2n1Cc1ccccc1)c1ccco1 was read as KB-V1 cytotox inactive, KB-3-1 tox inconclusive, TDP1 cell noCPT 21µM*, HT1080 IDH1KD tx -18%, HT1080-NT tox -16% and TDP1 cell CPT 21µM*.
For CC(C)(CO)NC(=O)c1cnn(-c2ncc3c(n2)-c2ccccc2CC3)c1C1CC1 the results were TDP1 cell noCPT -25% and TDP1 cell CPT 6%[9.04 µM].
NC(=O)CSc1ccc(F)cc1 was read as KB-V1 cytotox inactive, KB-3-1 tox inactive, TDP1 cell noCPT -12%, HT1080 IDH1KD tx 13%, HT1080-NT tox 5% and TDP1 cell CPT -1%.
`O=C(c1ccc2c(c1)CCC2)N1CCN(Cc2c(F)cccc2Cl)CC1` gave KB-V1 cytotox inconclusive, KB-3-1 tox inactive, TDP1 cell noCPT inconclusive, HT1080 IDH1KD tx 0%, HT1080-NT tox 1% and TDP1 cell CPT inconclusive.
`Cn1c(C(=O)N/N=C/c2ccccc2)cc2ccccc21` gave KB-V1 cytotox inactive, KB-3-1 tox inactive, TDP1 cell noCPT inconclusive, HT1080 IDH1KD tx 6%, HT1080-NT tox 0% and TDP1 cell CPT 0%.
`Brc1ccc(CN2CCc3nc(Nc4ccccc4)ncc3C2)s1` gave KB-V1 cytotox inactive, KB-3-1 tox inactive, TDP1 cell noCPT inconclusive and TDP1 cell CPT inconclusive.
For Cc1c(CCC(=O)NCCc2ccccc2)c(=O)oc2c(C)c(O)ccc12 the results were KB-V1 cytotox inactive, KB-3-1 tox inactive, TDP1 cell noCPT -2% and TDP1 cell CPT -7%.
For COc1cccc2cc(C(=O)NCc3ccco3)c(=Nc3ccc(C(=O)O)cc3)oc12 the results were KB-V1 cytotox inconclusive, KB-3-1 tox inactive, TDP1 cell noCPT 16µM*, HT1080 IDH1KD tx -21%[9.24 µM], HT1080-NT tox inconclusive and TDP1 cell CPT inconclusive.
For CC(C)c1ccccc1OCCNC(=O)c1cccnc1 the results were KB-V1 cytotox inactive, KB-3-1 tox inactive, TDP1 cell noCPT 21µM*, HT1080 IDH1KD tx -1%, HT1080-NT tox 8% and TDP1 cell CPT 18µM*.
CC(=O)Nc1ccc2ccccc2c1[N+](=O)[O-] was read as KB-V1 cytotox inactive, KB-3-1 tox inactive, TDP1 cell noCPT -15%, HT1080 IDH1KD tx -1%, HT1080-NT tox 12% and TDP1 cell CPT -3%.
`CC(=O)c1sc2nsc(SCCN3CCCC3)c2c1N` gave KB-V1 cytotox inactive, KB-3-1 tox inactive, TDP1 cell noCPT inconclusive, HT1080 IDH1KD tx -2%, HT1080-NT tox -10% and TDP1 cell CPT 26µM*.
